tim10-1 inh – inhibits growth of tim10-1 mutant yeast | S. cerevisiae tim10-1 ts strain growth, BacTiter-Glo, 24 h | inhibition, % at 20 µM | hit rate 2.2% among 330,000;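 active = inhibition of at least 40%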;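 note: mutant grown at 25 °C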
PfHsp90 yeast 2 – reduces growth (ATP signal) of yeast expressing P. falciparum Hsp90; S. cerevisiae expressing PfHsp90, BacTiter-Glo ATP, 48 h; yeast lacking PDR1 and PDR3 efflux regulators; inhibition, % at 9.4 µM; hit rate 0.32% among 310,000; AID 504621;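 active = every replicate shows inhibition above about 80%, whatever the replicate mean, limit read from the data; inconclusive = mean inhibition reaches the set limit but some replicate falls short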
TIM10 inh – growth inhibitors of TIM10 yeast strain. hit rate 1.4% among 330,000. inhibition, % at 10 µM. S. cerevisiae TIM10 strain growth, BacTiter-Glo luminescence, 24 h;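 active = inhibition of 40% or more at the single tested concentration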;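 note: wild-type TIM10 isogenic control strain grown at permissive 25 °C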
tim23-1 inh – inhibits growth of tim23-1 mutant yeast | S. cerevisiae tim23-1 growth, BacTiter-Glo luminescence, 24 h | inhibition, % at 20 µM | hit rate 1.3% among 330,000 | AID 463212;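 active = growth inhibition of the mutant yeast at or above 50%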;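 note: temperature-sensitive mutant grown at 25 °C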
SKKanGAS inh – blocks kanamycin growth of S. pyogenes SKKanGAS strain; hit rate 1.3% among 300,000; inhibition, % at 7.5 µM; AID 1662; BacTiter-Glo, 6 h;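 active = mean replicate score, as percent of positive control median, at least 50; inconclusive = mean below 50 but one replicate at or above 50; inactive = mean and every replicate below 50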;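 note: strain carries kanamycin resistance gene driven by streptokinase promoter and grows in 40 µg/ml kanamycin; loss of luminescence reflects streptokinase promoter inhibition or plain growth inhibition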
EBI2 antag – EBI2 (human) antagonism | AID 651636 | EBI2 beta-arrestin recruitment, luminescence, 7a,25-OHC stimulated | hit rate 0.81% among 360,000 | P32249 | inhibition, % at 5 µM; in the data active = inhibition above about 38%;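 note: enzyme fragment complementation signal reports receptor beta-arrestin coupling in cells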
Target sequence (P32249 whole entry, looked up, the tested form may be a part): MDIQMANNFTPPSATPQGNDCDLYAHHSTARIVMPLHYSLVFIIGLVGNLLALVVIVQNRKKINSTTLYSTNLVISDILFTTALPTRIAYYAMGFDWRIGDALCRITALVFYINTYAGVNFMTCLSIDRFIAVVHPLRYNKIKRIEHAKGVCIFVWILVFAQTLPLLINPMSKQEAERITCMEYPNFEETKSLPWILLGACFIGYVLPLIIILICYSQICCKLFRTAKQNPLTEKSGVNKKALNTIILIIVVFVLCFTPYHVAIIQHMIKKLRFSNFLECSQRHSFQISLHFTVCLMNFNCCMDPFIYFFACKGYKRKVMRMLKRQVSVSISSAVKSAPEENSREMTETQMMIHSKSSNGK
EBI2 conf – EBI2 (human) antagonism, single concentration confirmation; EBI2 beta-arrestin luminescence, 7a,25-OHC antagonism; inhibition, % at 5 µM; hit rate 29% among 2,400; shares compounds with EBI2 antag;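 active = inhibition of at least 50%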
EBI2 agonist – EBI2 agonism counter-screen | shares compounds with EBI2 antag | EBI2-expressing cells, agonist mode, luminescence, 60 min; 0% vehicle, 100% 7α,25-dihydroxycholesterol control | activation, % at 5 µM | 2,400 tested, under 10 active;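 active = activation of at least 50%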
bGal counter – inhibits E. coli beta-galactosidase, counter-screen for EBI2 antagonists. shares compounds with EBI2 antag. purified beta-galactosidase, luminescent Galacton Star, 15 min. inhibition, % at 5 µM. hit rate 1% among 2,400;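 active = replicate-average signal at least 3 plate SD below neutral wells, shown as high inhibition, flagging enzyme-inhibiting false positives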;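 note: higher means stronger loss of beta-gal luminescence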
Of the large screens only hits and unclear results are named; the others gave an inactive call (follow-up assays come after a bar, where shown). Sampled rows, rich in hits. Any-hit rate of the full collection: about 4.7%.

O=C(NCCc1ccc(Cl)cc1)c1cccc(NC2=NC3CS(=O)(=O)CC3S2)c1 (stereo not drawn)	none
O=C(c1cc2ccccc2o1)N1CCN(S(=O)(=O)/C=C/c2ccccc2)CC1	EBI2 antag 91.5 | EBI2 conf 85.9 | EBI2 agonist inactive | bGal counter inactive
CCN(CC)S(=O)(=O)c1ccc(C)c(C)c1	none
CCOc1ccc(S(=O)(=O)c2c(C(=O)c3ccc(C)cc3)cnc3cc4c(cc23)OCCO4)cc1	EBI2 antag 46.6 | EBI2 conf inactive | EBI2 agonist inactive | bGal counter inactive
O=C(CC[C@H]1O[C@@H](n2ccc(=O)[nH]c2=O)[C@H](O)[C@@H]1O)N[C@H](Cc1ccccc1)C(=O)NCC1CCCO1 (stereo partly drawn)	none (no result: tim10-1 inh, PfHsp90 yeast 2, TIM10 inh, tim23-1 inh, SKKanGAS inh)
Cc1cc(C)c(S(=O)(=O)N(C2=NCCS2)S(=O)(=O)c2c(C)cc(C)cc2C)c(C)c1	EBI2 antag 56 | EBI2 conf inactive | EBI2 agonist inactive | bGal counter inactive
Cc1ccc2oc(=O)c3cnn(CC(=O)N(CCC(C)C)Cc4ccco4)c3c2c1	EBI2 antag 86 | EBI2 conf 76 | EBI2 agonist inactive | bGal counter inactive
COc1cccc(C(=O)N2CCC[C@@H]2C(=O)N2CCC[C@@H]2C(=O)NCc2ccccc2Cl)c1	none (no result: tim10-1 inh, PfHsp90 yeast 2, TIM10 inh, tim23-1 inh, SKKanGAS inh)
CC(C)N(C(=O)COC(=O)c1ccccc1C(=O)c1ccc(Cl)c([N+](=O)[O-])c1)C(C)C	EBI2 antag 46.4 | EBI2 conf inactive | EBI2 agonist inactive | bGal counter inactive
O=C(Cn1cc(COc2ccc(Cl)c(Cl)c2)nn1)NS(=O)(=O)c1ccccc1C(F)(F)F	none (no result: tim10-1 inh, PfHsp90 yeast 2, TIM10 inh, tim23-1 inh, SKKanGAS inh)
CCCn1nnc(NC(=O)Cc2ccccc2)n1	none
COC(=O)c1ccc(COC(=O)CNC(=O)c2ccc(C)s2)cc1	none (no result: SKKanGAS inh)
CCOC(=O)N1CCN(C(=O)c2ccc3ccccc3c2)CC1	EBI2 antag 68 | EBI2 conf inactive | EBI2 agonist inactive | bGal counter inactive
O=C(OCc1ccccc1)N1CCN(C(c2ccnc3ccccc23)c2nnnn2-c2ccc3c(c2)OCCO3)CC1 (stereo not drawn)	EBI2 antag 60 (no result: tim10-1 inh, PfHsp90 yeast 2, TIM10 inh, tim23-1 inh, SKKanGAS inh) | EBI2 conf inactive | EBI2 agonist inactive | bGal counter inactive
COc1ccc(CC(=O)O/N=C(\N)Cc2ccc(OC)c(OC)c2)cc1	none
CC1(C(=O)NS(=O)(=O)c2ccc(Cl)cc2)CCN1C(=O)CCc1ccccc1 (stereo not drawn)	none (no result: tim10-1 inh, PfHsp90 yeast 2, TIM10 inh, tim23-1 inh, SKKanGAS inh)
Cc1cc2nc(-c3ccc(SCc4ccccc4C#N)nc3)[nH]c2cc1C	EBI2 antag 50 | EBI2 conf inactive | EBI2 agonist inactive | bGal counter inactive
O=C(/C=C/c1ccc(Cl)cc1)N1CCN(CCN2C(=O)c3cccc4cccc(c34)C2=O)CC1	EBI2 antag 96.7 (no result: tim10-1 inh, TIM10 inh, tim23-1 inh, SKKanGAS inh) | EBI2 conf 80.8 | EBI2 agonist inactive | bGal counter inactive
Cc1cc(-c2onc(C)c2C(=O)O)no1	none
O=C(CNS(=O)(=O)c1ccc(Br)s1)N1CCC(N2CCCCC2)CC1	none (no result: PfHsp90 yeast 2)
COc1cccc(N2CCN(C(=O)c3ccc4ccccc4c3)CC2)c1	EBI2 antag 62 (no result: SKKanGAS inh) | EBI2 conf inactive | EBI2 agonist inactive | bGal counter inactive
CCOc1ccc(OCC)c(NC(=O)CN(c2ccc(C)cc2)S(=O)(=O)c2c(C)noc2C)c1	EBI2 antag 72.5 | EBI2 conf inactive | EBI2 agonist inactive | bGal counter inactive
COCCC(=O)N1CCC(Oc2ccc(C(=O)N3CCCC(COC)C3)cc2)CC1 (stereo not drawn)	none
COC(C(=O)NNC(=O)CCc1ccccc1)c1ccccc1 (stereo not drawn)	none
COc1cccc(C(=O)N2CCN(C(=O)COc3ccc4ccccc4c3)CC2)c1	EBI2 antag 95 | EBI2 conf 78 | EBI2 agonist inactive | bGal counter inactive
N#C/C(=N\Nc1ccccc1Cl)C(=O)c1ccccc1	none (no result: PfHsp90 yeast 2)
Cc1ccc(/C=C/C(=O)NN2CCN(C)CC2)cc1	EBI2 antag 64 | EBI2 conf inactive | EBI2 agonist inactive | bGal counter inactive

Screening data: PubChem BioAssay, several laboratories
